Compounds with a hit are over-represented: about 4.3% of the library has one in this group of screens.
SMARCA2 act: increases SMARCA2 function in MMTV reporter cells | hit rate 1% among 370,000 | AID 652017 | MG213 cells, MMTV-luciferase reporter, dexamethasone, overnight | activation, % at 9.1 µM; in the data active = activation above about 7.8%;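 also: 0% = vehicle wells and 100% = reference activator wells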
esBAF inh: inhibitors of esBAF chromatin remodeling in mouse ES cells. Bmi1-luciferase knock-in reporter, 24 h; 100% = twice the neutral-well signal. reporter increase, % at 12.5 µM. hit rate 2% among 350,000. AID 602393; in the data active = activation above about 40%; inconclusive = no clear call, values can overlap the other calls;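 also: 0% = median of the plate's neutral control wells and 100% = double that signal; a rise in the Bmi1 reporter signal indicates esBAF inhibition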
MITF TRPM1 HTS: increases MITF-driven TRPM1 promoter luciferase signal; SK-MEL-5 TRPM1-promoter luciferase, 24 h; % of positive control, neutral wells = 0; activation, % at 12.5 µM; hit rate 0.75% among 300,000; AID 588334;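 active = mean activation of at least 80% with every replicate also reaching 80%; inconclusive = mean reaches 80% but some replicate falls short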;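 also: 0% = neutral control wells and 100% = parthenolide positive control wells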
Wnt bcat act: Wnt/beta-catenin pathway activation; Wnt/beta-catenin reporter cell assay, activator, plate reader; activation, % at 9.35 µM; hit rate 1.2% among 300,000; AID 743398; in the data active = activation above about 30%, passing the limit was not always enough; inconclusive = no clear call, values can overlap the other calls;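 also: 0% = neutral control wells and 100% = positive control wells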
HSF1 inhib: HSF1 inhibition; NIH3T3-HGL HSE-luciferase, MG132-induced, luminescence 8 h; active compounds read low; activity change, negative = inhibition, % at 7.5 µM (by protocol); hit rate 0.77% among 300,000; AID 2098;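 active = more than half of replicate wells show activity change below -50%, luminescence cut by over half; inconclusive = some wells, but at most half, below -50%; inactive = no replicate well below -50%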;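 also: luciferase reports HSF-1 transcriptional activity via heat shock element; 0% = median of DMSO wells and -100% = zero luminescence signal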
HSF-1 act: increases HSF-1 driven luciferase reporter signal | NIH3T3-HGL HSF-1 luciferase reporter, MG132, 8 h; 100% = twice DMSO control signal | activation, % at 9 µM | hit rate 1.7% among 300,000 | AID 504408;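 active = mean replicate activation of at least 50% with a set share of replicates each reaching 50%; inconclusive = only one of those two conditions met; inactive = mean below 50% and too few replicates reaching it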;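 also: 0% = median of the neutral control wells and 100% = twice that signal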
SMARCA2 conf: SMARCA2 activation, confirmation screen; shares compounds with SMARCA2 act; MG213 cells, MMTV-luciferase with dexamethasone, luminescence, overnight; MG213 cells expressing E1A, Rb sequestered; DMSO wells 0%, reference activator 100%; activation, % at 9.1 µM; hit rate 30% among 3,500;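 active = activation above its plate's cutoff, the mean activation of tested wells plus 3 SD, cut at about 7.9% in these data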
GAL4-VP16 Luc: counter-screen for SMARCA2 activators: GAL4-VP16 luciferase reporter activation. shares compounds with SMARCA2 act. HEK293 GAL4-VP16 pG5luc reporter, luciferase luminescence; scaled: DMSO wells 0%, SAHA wells 100%. activation, % at 9.1 µM. hit rate 41% among 3,500. AID 686939;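 active = activation above the solvent-only control well mean plus 3 SD, averaged across control plates, cut at about 5.2% in these data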
* hit, by the source's call; ? = inconclusive; / = no result given.

SMILES	SMARCA2 act	esBAF inh	MITF TRPM1 HTS	Wnt bcat act	HSF1 inhib	HSF-1 act	SMARCA2 conf	GAL4-VP16 Luc
C[C@@H]1CN([C@@H](C)CO)S(=O)(=O)c2ccc(C3=CCCCC3)cc2O[C@@H]1CN(C)S(=O)(=O)c1cn(C)cn1	/	-2	/	/	/	/	/	/
CCC(=O)Nc1ccc2c(c1)C(=O)N(C)[C@H]1CC[C@@H](CC(=O)NCc3ccccc3Cl)O[C@@H]1CO2	/	-9	/	/	/	/	/	/
COc1ccc2[nH]c(=O)c(CN(Cc3nnnn3Cc3ccco3)C3CCCCC3)cc2c1	-2	/	4	/	15	24	/	/
Cc1cc(NC(=O)c2ccc([N+](=O)[O-])o2)ccc1NC(=O)c1ccco1	10*	/	-74	?	69	72*	18*	2
O=C(Cc1ccc(Br)cc1)N1CCCC1	-1	2	3	1	-7	5	/	/
COc1ccccc1Cn1c(=S)[nH]c2cc(C(=O)N3CCN(c4ccccc4OC)CC3)ccc2c1=O	-2	-1	-4	-1	-4	1	/	/
O=C(Nc1ccc(O)c(-c2nc3ccccc3s2)c1)c1cccs1	0	/	2	-1	2	4	/	/
Cc1noc(C)c1S(=O)(=O)Nc1ccc2c(c1)C(=O)N([C@@H](C)CO)C[C@H](C)[C@H](CN(C)S(=O)(=O)c1ccc(F)cc1)OCCCC[C@H](C)O2	/	3	/	/	/	/	/	/
CC(C)(C)C(=O)Nc1nnc(SCC(=O)Nc2ccc3c(c2)OCO3)s1	13*	/	-2	/	-1	-16	-5	2
Cc1cccc(OCc2cc(-c3ccccc3)no2)c1C	8.9*	/	34	15	19	26	8	6.5*
Nc1ccc(C23CC4CC(CC(CO)(C4)C2)C3)cc1	-2	/	6	-4	-17	-22	/	/
C[C@H]1CN([C@@H](C)CO)C(=O)c2cccc(NC(=O)Nc3cccc4ccccc34)c2O[C@H]1CN(C)S(=O)(=O)c1ccccc1	/	7	/	/	/	/	/	/
COc1ccc(NC(=O)Nc2ccc3c(c2)[C@H]2C[C@H](CC(=O)NCc4ccccn4)O[C@H](CO)[C@H]2O3)cc1	/	2	/	/	/	/	/	/
Cc1cc2oc3cc(NCCC4CCCN4C)ccc3c(=O)c2cc1C (stereo unspecified)	8.8*	38	-6	29	1	6	21*	8.7*
CN1CCN(c2ccc(-c3cc(NC=O)c4ncc(-c5ccc(F)cc5)n4c3)cc2)CC1	10*	-1	/	-3	/	/	14*	12*
O=C(NCc1ccc(F)cc1)[C@@H]1[C@@H](CO)[C@@H]2Cn3c(cccc3=O)[C@H]1N2Cc1cccnc1	/	-1	/	/	/	/	/	/
O=C(N/N=C/CCc1ccccc1)C1CCCCC1	3	/	-3	-2	-3	-3	/	/
c1ccc(-c2ccc(-c3ccncn3)cc2)cc1	9.1*	/	/	44*	9	44	5	7.6*
CCN(C(=O)COC(=O)c1c(-c2ccccc2)noc1C)C1CCS(=O)(=O)C1 (stereo unspecified)	8.6*	-2	-6	/	6	1	-3	1
Nc1nc(CSCCO)nc(Nc2ccccc2)n1	1	21	2	/	-1	-3	/	/
C[C@H]1CN([C@@H](C)CO)C(=O)c2cc(NC(=O)CCN3CCOCC3)ccc2O[C@@H]1CN(C)Cc1ccc(C(=O)O)cc1	/	-9	/	/	/	/	/	/
CCCNC(=O)N(C)C[C@H]1Oc2cc(-c3cncnc3)ccc2S(=O)(=O)N([C@H](C)CO)C[C@@H]1C	/	-7	/	/	/	/	/	/
Cc1ccc(S(=O)(=O)N(C)C[C@@H]2Oc3ccc(NC(=O)Nc4ccc(F)cc4)cc3CC(=O)N([C@@H](C)CO)C[C@@H]2C)cc1	/	0	/	/	/	/	/	/
COC(=O)c1ccc2c(c1)C(C)(C)C(/C=C/c1ccc(O)cc1)=[N+]2C	14*	/	-106	/	80	85*	-16	-2
COc1ccc(N2CC(C(=O)Nc3ccc(S(=O)(=O)Nc4nc(C)cc(C)n4)cc3)CC2=O)cc1 (stereo unspecified)	9.4*	2	-7	-3	/	/	-2	0
SMILES	SMARCA2 act	esBAF inh	MITF TRPM1 HTS	Wnt bcat act	HSF1 inhib	HSF-1 act	SMARCA2 conf	GAL4-VP16 Luc
C[C@@H]1CN([C@H](C)CO)C(=O)CCCn2cc(nn2)CO[C@@H]1CN(C)Cc1ccc2c(c1)OCCO2	/	1	/	/	/	/	/	/
O=c1cc(-c2ccc3c(c2)OCO3)oc2ccccc12	18*	28	55	21	22	26	6	7.3*
CN(CCc1ccccc1)C(=O)c1cc2ccccn2n1	8.2*	/	/	/	/	/	5	6.0*
C[C@@H]1CN([C@H](C)CO)C(=O)Cc2cc(NC(=O)Nc3ccc(F)cc3)ccc2O[C@H]1CN(C)C(=O)Nc1ccc2c(c1)OCO2	/	0	/	/	/	/	/	/
O=C(NC1CCN(Cc2ccccc2)CC1)c1cccc(OC(F)F)c1	10*	8	-15	-1	0	9	6	0
COc1cc(/C=C2/C(=N)N3C(=NC2=O)SN=C3S(C)(=O)=O)ccc1OC(=O)c1ccco1	-3	-4	3	0	1	10	/	/
COc1cc(C2/C(=C(\O)c3ccc4c(c3)CC(C)O4)C(=O)C(=O)N2CC2CCCO2)cc(OC)c1OC (stereo unspecified)	5	/	8	0	-2	-11	/	/
Fc1ccccc1CSc1ncn[nH]1	9.0*	5	/	6	-1	3	-2	-1
COc1ccc(CCNC(=O)CC2Nc3cc(C)c(C)cc3NC2=O)cc1OC (stereo unspecified)	-3	4	-6	3	0	16	/	/
O=C(Nc1ccc(F)cc1)N[C@@H]1CC[C@H](CC(=O)N2CCOCC2)O[C@H]1CO	/	0	/	/	/	/	/	/
CO[C@H]1CN(C)C(=O)c2cc(NC(=O)C3CCCCC3)ccc2OC[C@@H](C)N(Cc2nccs2)C[C@H]1C	/	12	/	/	/	/	/	/
CN(C)c1ncnc2c1nnn2C1OC(CO)C(O)C1O (stereo unspecified)	13*	2	/	-4	/	/	17*	-3
O=C(COC(=O)Cc1ccc(S(=O)(=O)N2CCOCC2)s1)Nc1ccccc1	8.1*	-1	-2	0	/	/	2	1
CC(C)NC(=O)N(C)C[C@@H]1OCCCC[C@H](C)Oc2ccc(NS(=O)(=O)c3cn(C)cn3)cc2C(=O)N([C@H](C)CO)C[C@@H]1C	/	-3	/	/	/	/	/	/
COc1ccc(NC(=O)c2sc(SC)nc2N)cc1	11*	-6	63	/	8	17	7	4
Cc1cccc(S(=O)(=O)N[C@@H]2CC[C@H](CCNC(=O)c3cnccn3)O[C@@H]2CO)c1	/	-4	/	/	/	/	/	/
COc1ccc(NC(=O)C2CCCN(S(=O)(=O)c3ccc4[nH]c(=O)ccc4c3)C2)cc1OC (stereo unspecified)	15*	2	-5	-2	-7	-2	-5	1
C[C@@H]1CN([C@@H](C)CO)C(=O)c2cccc(NC(=O)c3ccncc3)c2O[C@@H]1CN(C)C(=O)Nc1ccc2c(c1)OCO2	/	15	/	/	/	/	/	/

Screening data deposited in PubChem by several laboratories.
